This note sets out measurements from the supplement of paper PMC8728848.

Common to all, as to assay: glycan array binding signal (z-score within array); higher = stronger binding
Settings in all cases: glycan notation: IUPAC condensed, linker removed

For assay [1], the target named is Gal(b1-4)GlcNAc(b1-3)Gal(b1-4)GlcNAc(b1-3)Gal(b1-4)GlcNAc(b1-3)Gal(b1-4)GlcNAc(b1-3)Gal(b1-4)GlcNAc(b1-2)Man(a1-3)[Gal(b1-4)GlcNAc(b1-3)Gal(b1-4)GlcNAc(b1-3)Gal(b1-4)GlcNAc(b1-3)Gal(b1-4)GlcNAc(b1-3)Gal(b1-4)GlcNAc(b1-2)Man(a1-6)]Man(b1-4)GlcNAc(b1-4)GlcNAc. The method in brief:
(§1)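 The binding signal is a Z-score computed within each array and averaged over linkers. Arrays of the same protein sequence at different concentrations or buffers were also averaged together. Data originate from 3228 arrays in the Consortium for Functional Glycomics database, kept only where the protein sequence was available.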

A further assay has as its target Gal6S(b1-4)Glc. The gist of the method:
as §1

The next assay addresses Gal6S(b1-4)GlcNAc. The method in brief: as §1
The next assay has as its target GalNAc(a1-3)Gal. The method in brief: as §1
The target of another assay is GalNAc(a1-3)GalNAc. The method in brief:
as §1

The target of assay [2] is GalNAc(b1-3)Gal(a1-4)Gal(b1-4)GlcNAc(b1-3)Gal(b1-4)Glc. The method in brief: as §1
The target of a further assay is GalNAc(b1-6)GalNAc. The gist of the method: as §1
Assay [3] has as its target GlcNAc(a1-4)Gal(b1-4)GlcNAc(b1-3)Gal(b1-4)GlcNAc. The gist of the method:
as §1

The target of assay [4] is GlcNAc(a1-4)Gal(b1-4)GlcNAc(b1-3)Gal(b1-4)[Fuc(a1-3)]GlcNAc(b1-3)Gal(b1-4)[Fuc(a1-3)]GlcNAc. The method in brief:
as §1

The target of assay [5] is GlcNAc(b1-2)[GlcNAc(b1-4)]Man(a1-3)[GlcNAc(b1-4)][GlcNAc(b1-2)[GlcNAc(b1-6)]Man(a1-6)]Man(b1-4)GlcNAc(b1-4)GlcNAc. The method in brief: as §1
The target of assay [6] is GlcNAc(b1-3)Gal(b1-4)GlcNAc(b1-3)Gal(b1-4)GlcNAc(b1-2)Man(a1-3)[GlcNAc(b1-3)Gal(b1-4)GlcNAc(b1-3)Gal(b1-4)GlcNAc(b1-2)Man(a1-6)]Man(b1-4)GlcNAc(b1-4)[Fuc(a1-6)]GlcNAc. The method in brief:
as §1

The target in assay [7] is Man(a1-3)[Man(a1-6)]Man(a1-6)[Man(a1-3)]Man. The gist of the method:
as §1

Assay [8] concerns the target Neu5Ac(a2-3)Gal(b1-3)GalNAc6S. The gist of the method:
as §1

Assay [9] addresses Neu5Ac(a2-3)Gal(b1-3)[Neu5Ac(a2-6)]GlcNAc(b1-3)[Fuc(a1-3)[Gal(b1-4)]GlcNAc(b1-6)]Gal(b1-4)Glc. The method in brief:
as §1

Assay [10] deals with Neu5Ac(a2-3)Gal(b1-4)GlcNAc(b1-2)[Neu5Ac(a2-3)Gal(b1-4)GlcNAc(b1-4)]Man(a1-3)[GlcNAc(b1-4)][Neu5Ac(a2-3)Gal(b1-4)GlcNAc(b1-4)Man(a1-6)]Man(b1-4)GlcNAc(b1-4)GlcNAc. The method in brief:
as §1

The target in assay [11] is Neu5Ac(a2-3)Gal(b1-4)[Fuc(a1-3)]GlcNAc(b1-2)Man. The gist of the method:
as §1

The target in assay [12] is Neu5Ac(a2-6)Gal(b1-4)GlcNAc(b1-2)Man(a1-3)[Man(a1-6)]Man(b1-4)GlcNAc(b1-4)GlcNAc. The gist of the method: as §1
In assay [13] the target is Neu5Ac(a2-6)Gal(b1-4)GlcNAc(b1-2)[Neu5Ac(a2-6)Gal(b1-4)GlcNAc(b1-4)]Man(a1-3)[GlcNAc(b1-4)][Neu5Ac(a2-6)Gal(b1-4)GlcNAc(b1-4)Man(a1-6)]Man(b1-4)GlcNAc(b1-4)GlcNAc. The method in brief:
as §1

Assay [14] concerns the target Neu5Ac(a2-6)Gal(b1-4)GlcNAc(b1-6)[Gal(b1-3)]GalNAc. The method in brief:
as §1

Assay [15] addresses Neu5Ac(a2-6)GalNAc(b1-4)GlcNAc. The method in brief:
as §1

Assay [16] deals with Neu5Ac(a2-8)Neu5Ac(a2-8)Neu5Ac(a2-3)Gal(b1-4)Glc. The gist of the method:
as §1

In another assay the target is Neu5Gc(a2-6)GalNAc. The method in brief:
as §1

The sample as a whole holds a higher share of the strongest signals than the screen did.

B1: OS9-MRH (Homo sapiens), Q13438 (protein)
chain: IPELLSPMRDAPCLLKTKDWWTYEFCYGRHIQQYHMEDSEIKGEVLYLGYYQSAFDWDDETAKASKQHRLKRYHSQTYGNGSKCDLNGRPREAEVRFLCDEGAGISGDYIDRVDEPLSCSYVLTIRTPRLCPHPLLRPPPSAAPQAI
For the molecule B1, the “glycan array binding signal (z-score)” value is 2.42 in assay [1]; -0.643 in the assay with Gal6S(b1-4)Glc; -0.312 in the assay with Gal6S(b1-4)GlcNAc; 2.81 with GalNAc(a1-3)Gal; 3.57 with GalNAc(a1-3)GalNAc; -1.33 in assay [2]. Moreover, the “glycan array binding signal (z-score)” value with GalNAc(b1-6)GalNAc was 1.14; in assay [3] it was -0.159; in assay [4], 1.12; in assay [5], -1.46; in [6] it was 0.656; in assay [7] it was 0.835. Also, the “glycan array binding signal (z-score)” value is 0.458 in [8]; -0.321 in [9]; 0.322 in [10]; -0.503 in assay [11]; -0.807 in assay [12]; -0.99 in [13]. In addition, the “glycan array binding signal (z-score)” value in assay [14] is -0.081; in [15] it was 5.26; in assay [16] it was 0.1; with Neu5Gc(a2-6)GalNAc, 1.14.
